Growth data for 15 compounds are collected here from PubChem BioAssay (NCI).

This is part of a sample that, as a whole, favours compounds with a hit. Of some 83,000 tested, about 20% had one in any assay.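 For each line, cells grew in 96-well plates with the test compound present at a single concentration for 48 hours.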 Active and inactive are the calls of the source. Rule for the calls: active = growth percent below 10; inactive = the rest.

The test concerns U251 CNS. The experiment in a line: NCI-60 one-dose screen, 48 h (100 = growth as untreated, 0 = no growth, -100 = all killed). As to conditions: 10 µM unless noted.
On to `Clc1ccc(/C=C/c2nc(Nc3ccc(Cl)cc3)c3ccccc3n2)cc1`, for which the growth was 100% (inactive).

In the case of `CCOC(=O)c1c(C)nc2c(c1N)/C(=C/c1ccc(OC)cc1)C(=O)N2Cc1ccc(F)cc1`, the growth was -81.5% (active).

Turning to `CCCCN1CCN(c2ccc3nc(-c4ccc5nc(-c6cc(OC)c(OC)c(OC)c6)[nH]c5c4)[nH]c3c2)CC1`, the growth is 56.3% (inactive).

`O=C1CCC(N2C(=O)c3cccc(NCCCC4CCN(CCNC(=O)c5cc6c(o5)C(=O)c5ccccc5C6=O)CC4)c3C2=O)C(=O)N1` (stereo not given): the growth is -83.6% (active).

On to `COc1ccc(-c2cncnc2N)cc1OC`, for which the growth was 97.7% (inactive).

In the case of `O=S(=O)(NCCNc1cc(-c2c(-c3cccc(O)c3)nc3sccn23)ccn1)c1ccc(Br)cc1`, the growth was 64.6% (inactive).

Regarding `CC(=O)c1sc(-c2ccccc2)cc1N`, the growth was 82.7% (inactive).

With `Nc1c(C(=O)c2ccccc2)nnc2ncnn12`, the growth is 95.8% (inactive).

Take `CCNCCNc1cc(-c2ccc(C#N)cc2)c(C#N)c2nc3ccccc3n12`: the growth is -23.4% (active).

For `Fc1ccc(Nc2nc(Nc3ccc(-c4nc5ccccc5[nH]4)cc3)c3cn[nH]c3n2)cc1`, the growth is 33.5% (inactive).

Regarding `COc1c(C)cnc(CSc2nc(-c3ccc(C)cc3)cn2-c2ccc(Cl)cc2)c1C`, the growth was 104% (inactive).

For the compound `Cc1c2c(cn1Cc1ccccc1)CCc1cn[nH]c1-2`, the growth is 89.3% (inactive).

On to `COc1ccc(O)c(-c2cc(-c3ccccc3)c(C#N)c(=O)[nH]2)c1`, for which the growth is 73.4% (inactive).

Take `CC(=O)Nc1ccc(C(=O)/C=C/c2ccccc2)cc1`: the growth is 76.3% (inactive).

For `CCCCCCCC/C=C/CCCCCCCC1=NCC[N+]1(CCO)CCO`, the growth is 36.1% (inactive).
